Measured values: the supplement of paper PMC6555819

Legend:
Assay in all cases: PBM binding z-score (relative to random genomic background probes); higher = stronger binding; sequences stand for … in GC…GCGATTGACAGCGTAGAATGAAGG
[1] = system: RARb homodimer (NR concentration 270 nM)
Method in brief: (§1)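 Antibodies against each partner of ligand-free nuclear receptor dimers (one per run) detected binding on custom Agilent 4×180K protein-binding microarrays after 1 h incubation. The double-stranded probes had 34-nt variable regions carrying direct-repeat seeds, single-nucleotide variants, half-site ablations and random human genomic background sequences. Binding z-scores, from regression-normalized fluorescence, use the random background probes as reference.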

[2] = system: RARg:RXRa (NR concentration 270 nM, RXRa partner concentration 90 nM)
Method in brief: as §1

[3] = system: RARg homodimer (NR concentration 270 nM)
Method in brief: as §1

[4] = system: RXRa DBDmut IVT, anti-RXR (DBD mutation: RXRa K156A/R161A, NR concentration 90 nM)
Method in brief: as §1

[5] = system: RXRa homodimer (NR concentration 180 nM)
Method in brief: as §1

[6] = system: THRa:RXRa (NR concentration 90 nM, RXRa partner concentration 90 nM)
Method in brief: as §1

[7] = system: THRa homodimer (NR concentration 90 nM)
Method in brief: as §1

[8] = system: VDR homodimer (NR concentration 270 nM)
Method in brief: as §1

Sequence: TGAATGAGGTTCAAGATCAGGGAACGTGGCGTCG
- PBM binding z-score [1]: 0.237
- PBM binding z-score [2]: 1.24
- PBM binding z-score [3]: 0.706
- PBM binding z-score [4]: 2.14
- PBM binding z-score [5]: 1.66
- PBM binding z-score [6]: 0.882
- PBM binding z-score [7]: -0.612
- PBM binding z-score [8]: 1.64

Sequence: CAATCTAGGTCACCGGAAGGTCAAAGTCCGCATG
- PBM binding z-score [1]: 5.77
- PBM binding z-score [2]: 8.45
- PBM binding z-score [3]: 7.81
- PBM binding z-score [4]: 1.98
- PBM binding z-score [5]: 7.46
- PBM binding z-score [6]: 4.59
- PBM binding z-score [7]: 3.62
- PBM binding z-score [8]: 4.12

Sequence: ATGTCTAGGTAACAAGTTCAGTGAAAGAGAGGAC
- PBM binding z-score [1]: 1.85
- PBM binding z-score [2]: 1.29
- PBM binding z-score [3]: 1.35
- PBM binding z-score [4]: 0.903
- PBM binding z-score [5]: 0.727
- PBM binding z-score [6]: 1.56
- PBM binding z-score [7]: 0.576
- PBM binding z-score [8]: 2.23

Sequence: CAAACTAGGTCAAGAGGTCAAATTCCGCTTCCCG
- PBM binding z-score [1]: 5.63
- PBM binding z-score [2]: 8.27
- PBM binding z-score [3]: 7.69
- PBM binding z-score [4]: 2.86
- PBM binding z-score [5]: 8.31
- PBM binding z-score [6]: 4.58
- PBM binding z-score [7]: 2.73
- PBM binding z-score [8]: 4.49

Sequence: AGAACGAGGGCACGCTGAGTTGATAGCCGAGTAG
- PBM binding z-score [1]: 1.22
- PBM binding z-score [2]: 1.94
- PBM binding z-score [3]: 2.15
- PBM binding z-score [4]: 1.99
- PBM binding z-score [5]: 1.39
- PBM binding z-score [6]: 1.89
- PBM binding z-score [7]: 0.0635
- PBM binding z-score [8]: 1.57

Sequence: ATCGAAAGGTCGACGAGGTGTGTATACACCGTTT
- PBM binding z-score [1]: 2.54
- PBM binding z-score [2]: 4.07
- PBM binding z-score [3]: 3.97
- PBM binding z-score [4]: 1.18
- PBM binding z-score [5]: 4.14
- PBM binding z-score [6]: 2.22
- PBM binding z-score [7]: -0.542
- PBM binding z-score [8]: 0.527

Sequence: CCTTATGGGTCACTCCAGGTTATAGCATCGGAGT
- PBM binding z-score [1]: 2.87
- PBM binding z-score [2]: 3.68
- PBM binding z-score [3]: 3.9
- PBM binding z-score [4]: 0.586
- PBM binding z-score [5]: 3.31
- PBM binding z-score [6]: 4.85
- PBM binding z-score [7]: 0.288
- PBM binding z-score [8]: 0.918

Sequence: CCTAGTTGGTCAAGGTCACACTCGCTATAGGTAC
- PBM binding z-score [1]: 4.05
- PBM binding z-score [2]: 4.19
- PBM binding z-score [3]: 4.5
- PBM binding z-score [4]: 2.44
- PBM binding z-score [5]: 3.96
- PBM binding z-score [6]: 3.92
- PBM binding z-score [7]: 4.03
- PBM binding z-score [8]: 3.42

Sequence: CTCGAAAGGTCTGTTGAGGTGAGTATACGGATAA
- PBM binding z-score [1]: 0.88
- PBM binding z-score [2]: 0.827
- PBM binding z-score [3]: 1.16
- PBM binding z-score [4]: -0.237
- PBM binding z-score [5]: 0.536
- PBM binding z-score [6]: 4.3
- PBM binding z-score [7]: 1.12
- PBM binding z-score [8]: -0.104

Sequence: TCTGGGAGGACACGAAAGGTCAGAGCTCGACATC
- PBM binding z-score [1]: 4.8
- PBM binding z-score [2]: 4.88
- PBM binding z-score [3]: 5.82
- PBM binding z-score [4]: 0.799
- PBM binding z-score [5]: 4.23
- PBM binding z-score [6]: 3.73
- PBM binding z-score [7]: 1.59
- PBM binding z-score [8]: 1.27

Sequence: TAGCCTAGGTCATTCATGGGCCAGTATAGAAAGC
- PBM binding z-score [1]: 2.52
- PBM binding z-score [2]: 4.74
- PBM binding z-score [3]: 4.57
- PBM binding z-score [4]: 1.84
- PBM binding z-score [5]: 3.2
- PBM binding z-score [6]: 2.71
- PBM binding z-score [7]: 0.289
- PBM binding z-score [8]: 0.945

Sequence: ATATGTAGGTTAAGGGTCTTTCAGGTTGGTTCGC
- PBM binding z-score [1]: 1.78
- PBM binding z-score [2]: 1
- PBM binding z-score [3]: 0.853
- PBM binding z-score [4]: 0.724
- PBM binding z-score [5]: 1.96
- PBM binding z-score [6]: 1.54
- PBM binding z-score [7]: 1.44
- PBM binding z-score [8]: 1.64

Sequence: TCGTATAGGTAAAAGGTGAAAGTCGGTGTGGTAA
- PBM binding z-score [1]: 2.13
- PBM binding z-score [2]: 2.13
- PBM binding z-score [3]: 0.793
- PBM binding z-score [4]: 1.59
- PBM binding z-score [5]: 3.14
- PBM binding z-score [6]: 1.85
- PBM binding z-score [7]: 0.583
- PBM binding z-score [8]: 0.462

Sequence: CGAACTAGGTCATTGACGGGACAGTGAATAGTAA
- PBM binding z-score [1]: 2.6
- PBM binding z-score [2]: 4.41
- PBM binding z-score [3]: 4.35
- PBM binding z-score [4]: 2.41
- PBM binding z-score [5]: 2.61
- PBM binding z-score [6]: 2.63
- PBM binding z-score [7]: 0.664
- PBM binding z-score [8]: 0.927

Sequence: TAGACTAGGTCATTGGGCCAGTATAGTACGCATC
- PBM binding z-score [1]: 2.75
- PBM binding z-score [2]: 3.47
- PBM binding z-score [3]: 4.19
- PBM binding z-score [4]: 0.824
- PBM binding z-score [5]: 2.44
- PBM binding z-score [6]: 2.45
- PBM binding z-score [7]: 0.646
- PBM binding z-score [8]: 1.26

Sequence: AGAATGAGGTTATTAAGATCAGGGACTTGCGGTC
- PBM binding z-score [1]: 0.973
- PBM binding z-score [2]: 1.12
- PBM binding z-score [3]: 0.814
- PBM binding z-score [4]: 1.92
- PBM binding z-score [5]: 1.82
- PBM binding z-score [6]: 2.09
- PBM binding z-score [7]: 0.617
- PBM binding z-score [8]: 1.36

Sequence: CCACCAAGGTGAACAAGGTCGTTGATTACTATTC
- PBM binding z-score [1]: 2.39
- PBM binding z-score [2]: 2.05
- PBM binding z-score [3]: 1.62
- PBM binding z-score [4]: 1.32
- PBM binding z-score [5]: 2.07
- PBM binding z-score [6]: 3.42
- PBM binding z-score [7]: 2.4
- PBM binding z-score [8]: 3.07

Sequence: CTCGAAAGGTCGGTTGAGGTGCGTATACGGATAA
- PBM binding z-score [1]: 1.76
- PBM binding z-score [2]: 2.59
- PBM binding z-score [3]: 2.85
- PBM binding z-score [4]: 0.676
- PBM binding z-score [5]: 2.12
- PBM binding z-score [6]: 3.88
- PBM binding z-score [7]: -0.208
- PBM binding z-score [8]: 0.626

Sequence: TCTTTTAGTTGATTAGGGCAACCGAAACAGCGGA
- PBM binding z-score [1]: 1.02
- PBM binding z-score [2]: 1.27
- PBM binding z-score [3]: 1.12
- PBM binding z-score [4]: 1.2
- PBM binding z-score [5]: 0.836
- PBM binding z-score [6]: 1.07
- PBM binding z-score [7]: 0.745
- PBM binding z-score [8]: 0.435

Sequence: ATCTCTTGGTAAAAGTTCAGTGAATCCCGAGGAT
- PBM binding z-score [1]: 2.43
- PBM binding z-score [2]: 1.43
- PBM binding z-score [3]: 1.95
- PBM binding z-score [4]: 0.705
- PBM binding z-score [5]: 1.02
- PBM binding z-score [6]: 0.75
- PBM binding z-score [7]: 0.436
- PBM binding z-score [8]: 1.86

Sequence: AATACAGGGTCATAGTAGGCCAGAGTACGCACAG
- PBM binding z-score [1]: 3.26
- PBM binding z-score [2]: 4.92
- PBM binding z-score [3]: 4.13
- PBM binding z-score [4]: 3.36
- PBM binding z-score [5]: 5.63
- PBM binding z-score [6]: 4.23
- PBM binding z-score [7]: 1.41
- PBM binding z-score [8]: 3.6

Sequence: TAGCCTAGGTCATTCAGGGGCCAGGATAGAAAGC
- PBM binding z-score [1]: 3.18
- PBM binding z-score [2]: 6.27
- PBM binding z-score [3]: 4.6
- PBM binding z-score [4]: 1.8
- PBM binding z-score [5]: 2.86
- PBM binding z-score [6]: 3.57
- PBM binding z-score [7]: 0.667
- PBM binding z-score [8]: 1.6

Sequence: GCGGCTGGGGCATCAGCAGGTTACCATAACTTAA
- PBM binding z-score [1]: 1.16
- PBM binding z-score [2]: 0.705
- PBM binding z-score [3]: 0.632
- PBM binding z-score [4]: -0.632
- PBM binding z-score [5]: 0.166
- PBM binding z-score [6]: 1.01
- PBM binding z-score [7]: -0.483
- PBM binding z-score [8]: -0.207

Sequence: TCTATTAGATGATTAGGGCAACCGAAACAGCGGA
- PBM binding z-score [1]: 0.19
- PBM binding z-score [2]: 0.609
- PBM binding z-score [3]: 0.575
- PBM binding z-score [4]: 1.02
- PBM binding z-score [5]: 0.432
- PBM binding z-score [6]: 0.35
- PBM binding z-score [7]: -0.055
- PBM binding z-score [8]: 0.272

Sequence: CCTACTTGGCCAAGGTCATTGATCAGTCAAAGCA
- PBM binding z-score [1]: 3.78
- PBM binding z-score [2]: 4.01
- PBM binding z-score [3]: 3.47
- PBM binding z-score [4]: 2.56
- PBM binding z-score [5]: 3.83
- PBM binding z-score [6]: 3.82
- PBM binding z-score [7]: 3.07
- PBM binding z-score [8]: 3.62

Sequence: CCTCGCAGGACAGAAGGTCAGAGCTGTCCGCTTT
- PBM binding z-score [1]: 3.34
- PBM binding z-score [2]: 2.74
- PBM binding z-score [3]: 2.61
- PBM binding z-score [4]: 0.371
- PBM binding z-score [5]: 1.74
- PBM binding z-score [6]: 1.58
- PBM binding z-score [7]: 0.0874
- PBM binding z-score [8]: 0.0556

Sequence: CGTCCAAGGTCAATGCTAGGTCAGTGAAAGCATT
- PBM binding z-score [1]: 4.88
- PBM binding z-score [2]: 7.68
- PBM binding z-score [3]: 6.83
- PBM binding z-score [4]: 3.85
- PBM binding z-score [5]: 5.28
- PBM binding z-score [6]: 4.31
- PBM binding z-score [7]: 2.74
- PBM binding z-score [8]: 3.1

Sequence: CAAACTAGTTCAAAGGTCAAAGTCGAGCCAACCA
- PBM binding z-score [1]: 4.9
- PBM binding z-score [2]: 7.49
- PBM binding z-score [3]: 6.13
- PBM binding z-score [4]: 3.58
- PBM binding z-score [5]: 9.59
- PBM binding z-score [6]: 4.16
- PBM binding z-score [7]: 1.06
- PBM binding z-score [8]: 3.89
